A1 inh: inhibitors of the anti-apoptotic protein A1, read as caspase activation; hit rate 0.066% among 330,000; MEF A1-2A-BIM cells, Caspase-Glo 3/7 luminescence, 3 h; percent of clofoctol response, vehicle zero; AID 2462; caspase activation, % (concentration not given with the values);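 active = over half of replicate activation scores above 10%, or exactly half above 10 with the replicate mean above 10; inconclusive = replicate mean below 10 yet half the replicates above 10; inactive = over half of replicates below 10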
aSyn 5UTR inh: 5' untranslated region of α-synuclein, MLPCN primary screen; inhibition, % (tested at 7.5 µM); hit rate 0.82% among 300,000; alpha-synuclein 5'UTR reporter, inhibitor activity; in the data active = inhibition above about 60%; inconclusive = no clear call, values can overlap the other calls;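 note: H4 neuroglioblastoma cells stably carrying SNCA 5'UTR luciferase fusion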
Beta cell apopt: blocks beta cell apoptosis; INS-1E cytokine-induced death, ATP luminescence, 48 h; percent of positive-control rescue, neutral wells zero; hit rate 0.8% among 300,000; protection from apoptosis, % (concentration not given with the values); AID 435005;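 active = Every replicate reaches about 75%, or at least half do and their mean reaches it too, limit read from the data; inconclusive = At least half of replicates reach the limit but their mean does not; inactive = Under half of replicates reach the limit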;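 note: higher means more ATP so stronger rescue from cytokine killing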
Mdm2-MdmX inh: disrupts the human Mdm2-MdmX interaction; O15151+Q00987; SaOS-2 split-luciferase Mdm2/MdmX complementation, luminescence; inhibition, % at 8 µM; hit rate 3% among 330,000;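 active = inhibition of at least 50% at 8 µM in the primary screen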
Target sequence (O15151 whole entry, looked up): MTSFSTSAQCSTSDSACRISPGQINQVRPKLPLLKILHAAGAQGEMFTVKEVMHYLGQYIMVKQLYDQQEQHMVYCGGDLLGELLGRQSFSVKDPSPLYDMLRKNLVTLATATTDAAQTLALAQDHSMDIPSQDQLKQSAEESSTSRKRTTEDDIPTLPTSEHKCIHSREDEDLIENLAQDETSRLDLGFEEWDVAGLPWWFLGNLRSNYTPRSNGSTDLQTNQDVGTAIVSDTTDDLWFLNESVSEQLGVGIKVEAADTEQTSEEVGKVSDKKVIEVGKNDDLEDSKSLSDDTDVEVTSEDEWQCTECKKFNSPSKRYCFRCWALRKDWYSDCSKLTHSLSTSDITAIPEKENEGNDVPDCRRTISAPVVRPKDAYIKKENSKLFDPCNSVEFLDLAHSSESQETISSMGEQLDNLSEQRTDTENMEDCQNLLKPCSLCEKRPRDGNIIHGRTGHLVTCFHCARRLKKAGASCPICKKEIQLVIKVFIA
Target sequence (Q00987 whole entry, looked up): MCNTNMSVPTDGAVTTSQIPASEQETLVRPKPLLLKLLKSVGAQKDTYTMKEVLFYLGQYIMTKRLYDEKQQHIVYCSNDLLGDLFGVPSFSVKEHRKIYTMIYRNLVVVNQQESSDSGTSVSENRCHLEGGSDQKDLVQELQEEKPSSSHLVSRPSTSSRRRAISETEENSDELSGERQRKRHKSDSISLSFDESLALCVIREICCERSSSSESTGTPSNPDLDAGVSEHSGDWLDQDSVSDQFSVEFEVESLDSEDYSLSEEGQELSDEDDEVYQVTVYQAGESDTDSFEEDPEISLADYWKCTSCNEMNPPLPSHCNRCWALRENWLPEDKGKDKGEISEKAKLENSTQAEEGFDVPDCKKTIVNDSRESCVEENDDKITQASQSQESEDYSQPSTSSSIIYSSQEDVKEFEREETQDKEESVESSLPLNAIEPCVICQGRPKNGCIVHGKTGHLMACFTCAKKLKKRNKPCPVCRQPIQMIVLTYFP
CSC inhib: blocks cancer stem cells; cancer stem cell-like cells viability, luminescence; inhibition, % at 7.5 µM; hit rate 1.1% among 300,000; in the data active = inhibition above about 75%; inconclusive = no clear call, values can overlap the other calls; tested in HMLE shEcad cells
Mdm2-MdmX conf: human Mdm2/MdmX binding inhibition, confirmed. shares compounds with Mdm2-MdmX inh. luminescent assay. inhibition, % at 8 µM. hit rate 55% among 10,000; in the data active = inhibition above about 40%
FLuc counter: counter-screen for Mdm2/MdmX inhibitors: full-length luciferase. inhibition, % at 8 µM. hit rate 77% among 6,200. AID 504607. SaOS-2 full-length luciferase counterscreen, luminescence. shares compounds with Mdm2-MdmX inh;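 active = mean inhibition at 8 µM reaching about 37%, which flags the compound as non-specific, limit read from the data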;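 note: p53-null SaOS-2 cells with luciferase driven by a doxycycline-inducible promoter; compound on cells about two nights before reading with doxycycline added after day one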
Of the large screens only hits and unclear results are named; the others gave an inactive call (follow-up assays come after a bar, where shown). Only some compounds are listed: those with a hit (about 4.1% of all), similar ones and a draw of the others.

COc1ccc(N2CCN(C(=O)c3cn(CC4CCCCC4)nn3)CC2)cc1	none
CCN1CCN(c2ccc(Nc3ccnc4ccccc34)cc2)CC1	Mdm2-MdmX inh 86.7 (no result: aSyn 5UTR inh, CSC inhib) | Mdm2-MdmX conf 84.3 | FLuc counter inactive
COc1ccc(N2CCN(S(=O)(=O)CCNC(=O)C3CCCCC3)CC2)cc1	none (no result: Beta cell apopt)
COCC(C)n1c(C)cc(C(=O)COC(=O)c2cc(=O)[nH]c3ccccc23)c1C (stereo not given)	Mdm2-MdmX inh 58 (no result: aSyn 5UTR inh) | Mdm2-MdmX conf 68 | FLuc counter 97
CCOC(=O)c1ccc2nc(NC(=O)C(C)C)sc2c1	none (no result: Beta cell apopt)
O=S(=O)(c1ccc(Cl)cc1)c1cnc2ccccc2n1	Mdm2-MdmX inh 53.1 | Mdm2-MdmX conf inactive
CC1=NN(c2ccccc2)C(=O)/C1=C\c1cc(C)n(-c2ccccc2)c1C	none
COc1cc(CN2CCc3ccccc3C2)cc([N+](=O)[O-])c1O	none
CCOc1ccc(NC(=O)CN(C)C(=O)c2ccccc2OCCOc2ccccc2)cc1OCC	none (no result: aSyn 5UTR inh, CSC inhib)
NC(=O)c1ccc(NC(=O)COC(=O)c2c3c(nc4ccccc24)/C(=C\c2cccs2)CCC3)cc1	Mdm2-MdmX inh 85.2, CSC inhib 115.2 | Mdm2-MdmX conf 75.0 | FLuc counter 77.1
O=C(CSc1nnc(NC(=O)c2cccc(Cl)c2)s1)NCC1CCCO1 (stereo not given)	none
O=C(Nc1ccccc1Cl)Nc1ccccc1Cl	none
CC(C)=CCc1c(O)cc2oc3c(CC=C(C)C)c(O)c(O)c(CC=C(C)C)c3c(=O)c2c1O	aSyn 5UTR inh 62.2, Mdm2-MdmX inh 100.1 (no result: Beta cell apopt) | Mdm2-MdmX conf 42.6 | FLuc counter 47.0
N#Cc1ccccc1NC(=O)COC(=O)/C=C/c1ccc(S(=O)(=O)N2CCOCC2)cc1	none (no result: aSyn 5UTR inh)
CC(Sc1ccccc1)C(=O)NCC(c1ccco1)N1CCCCC1 (stereo not given)	none
O=C(OCC(=O)N1CCN(C(=O)c2ccco2)CC1)c1cc(-c2ccc(Cl)c(Cl)c2Cl)nc2ccccc12	Mdm2-MdmX inh 57 | Mdm2-MdmX conf inactive
O=C(Nc1ccc([N+](=O)[O-])cc1)N1CCN(C(=O)C2CCCO2)CC1 (stereo not given)	none
Cc1c(CN2CCC(CO)(Cc3cccc(C(F)(F)F)c3)CC2)c2ccccc2n1C	Mdm2-MdmX inh 68 (no result: CSC inhib) | Mdm2-MdmX conf 42 | FLuc counter 71
CC(NCC(O)COC1CCC(C(C)(C)C)CC1)c1ccccc1 (stereo not given)	Mdm2-MdmX inh 55.0 (no result: CSC inhib) | Mdm2-MdmX conf inactive | FLuc counter 77.1
Cc1ccc(-c2nn3c(C)nnc3c3ccccc23)cc1S(=O)(=O)NCCN1CCOCC1	none
COc1cccc(/C=C2\SC(=S)N(CCCC(=O)NC3=NCCS3)C2=O)c1	Mdm2-MdmX inh 63 | Mdm2-MdmX conf inactive
O=C(N=Nc1c(O)n(Cc2ccccc2)c2ccccc12)c1ccc(O)cc1	none
COc1cc(-c2nc(-c3ccc4c(c3)-c3ccccc3S4(=O)=O)c(-c3ccccc3)[nH]2)cc(OC)c1O	Mdm2-MdmX inh 77 | Mdm2-MdmX conf 67 | FLuc counter 79
CN1CCCN(C(=O)c2cc(-c3ccc(Cl)c(Cl)c3Cl)nc3ccccc23)CC1	Mdm2-MdmX inh 53 | Mdm2-MdmX conf inactive | FLuc counter 76
C=CCSc1nc2sc3c(c2c(=O)n1CC=C)CCc1ccccc1-3	none
COc1ccc(C2=NOC(COc3ccc4c(C)cc(=O)oc4c3)C2)c(OC)c1 (stereo not given)	aSyn 5UTR inh 82.6, Mdm2-MdmX inh 56.0 | Mdm2-MdmX conf 56.4 | FLuc counter 60.3
O=C(CCC(=O)N1CCOc2ccc(Cl)cc21)NCCCN1CCC(Cc2ccccc2)CC1	Mdm2-MdmX inh 83 | Mdm2-MdmX conf 50 | FLuc counter 95
COc1ccc(-c2oc(NC(=O)CCl)c(C#N)c2-c2ccc(OC)cc2)cc1	Mdm2-MdmX inh 97.8 | Mdm2-MdmX conf 64.8 | FLuc counter 55.4
Cc1nnc(NC(=O)c2ccc(S(=O)(=O)N3CCc4ccccc4C3)cc2)o1	none
CC(C)CN(C(=O)COC(=O)c1ccc2c(c1)OCO2)c1c(N)n(Cc2ccccc2)c(=O)[nH]c1=O	none
CCOC(=S)SCC(=O)Nc1nc(-c2ccccc2)cs1	Mdm2-MdmX inh 60.2 | Mdm2-MdmX conf 56.7 | FLuc counter 100.2
Cc1oc2c(c1C(=O)c1ccc(Cl)cc1)C(=O)C(=O)c1ccccc1-2	none (no result: A1 inh, Beta cell apopt, Mdm2-MdmX inh, CSC inhib)
COc1ccc(-c2c(C)nc3c(-c4ccc(F)cc4)cnn3c2N)cc1	none
Cc1cccc(-n2c(SCC(=O)NCC3CCCO3)nc3ccccc3c2=O)c1C (stereo not given)	none (no result: aSyn 5UTR inh)
Cc1cc(C)c2c(CCl)cc(=O)oc2c1	aSyn 5UTR inh 91.1, Mdm2-MdmX inh 70.5 | Mdm2-MdmX conf 61.0 | FLuc counter 99.6
c1cc2c(cc1C1CCCCC1)c1c3n2CCCNC3CCC1 (stereo not given)	aSyn 5UTR inh 87, Mdm2-MdmX inh 98 | Mdm2-MdmX conf 48 | FLuc counter inactive
Clc1ccc2ncc(-c3nnnn3-c3ccccc3)c(-c3ccccc3)c2c1	Mdm2-MdmX inh 56 | Mdm2-MdmX conf inactive | FLuc counter 43
CC1(C)CC(NC(=O)c2sc3cc(Cl)ccc3c2Cl)CC(C)(C)N1	Mdm2-MdmX inh 87 | Mdm2-MdmX conf 62 | FLuc counter 46
CCCCn1c(-c2ccc(F)c(F)c2)nc2cc3[nH]c(=O)c(C(C)C)nc3cc21	none
O=C(C1CCCN1C(=O)c1cccs1)N1CCN(S(=O)(=O)c2ccc(F)cc2)CC1 (stereo not given)	none (no result: aSyn 5UTR inh, CSC inhib)
CC(C)N1C(=O)C(Cc2nc3ccccc3c(=O)n2-c2ccccc2)c2ccccc21 (stereo not given)	none
Cc1ccc(N2C(=O)N(CC(=O)Nc3ccc(C)cc3Cl)C(=O)C2C)cc1 (stereo not given)	none (no result: CSC inhib)
CCCCOc1ccc(C)cc1CN(CCO)CCO	none
Cc1cccc(N(C)S(=O)(=O)c2ccc3c(c2)C(C)(C)C(=O)N3C)c1	none
COc1ccc(-c2cccc(C3CC=CC4C3C(=O)N(Cc3ccccc3)C4c3ccc(OC)c(Cl)c3)c2)cc1 (stereo not given)	none
COc1ccc(N(CC(=O)N2CCN(C)CC2)S(=O)(=O)c2cc(C)ccc2OC)cc1Cl	none
COc1ccc(/C=N/NC(=O)c2[nH]c3ccc(Br)cc3c2-c2ccccc2)cc1	aSyn 5UTR inh 80, Mdm2-MdmX inh 74 | Mdm2-MdmX conf 60 | FLuc counter 108
Cc1cccc(OCCn2c(NC(=O)c3ccco3)nc3ccccc32)c1	Mdm2-MdmX inh 51.0 | Mdm2-MdmX conf 40.7 | FLuc counter 59.3
CCc1nc2c(c(=O)c3ccccc3n2C)c(=O)n1CCc1ccc(OC)cc1	aSyn 5UTR inh 74, Mdm2-MdmX inh 88 | Mdm2-MdmX conf 66 | FLuc counter 123
CC1S/C(=N/N=C/c2cccs2)NC1=O (stereo not given)	none (no result: Beta cell apopt)
CC[C@@H]1CC=C[C@H]2[C@H]1C(=O)N(Cc1ccccc1)[C@H]2c1ccoc1	Mdm2-MdmX inh 69, CSC inhib 86 | Mdm2-MdmX conf inactive
CCCNC(=O)C(Cc1ccccc1F)NC(=O)c1ccc(C#N)cc1 (stereo not given)	none (no result: aSyn 5UTR inh)
O=[N+]([O-])c1ccc(N=Nc2c(O)[nH]c3ccc(F)cc23)cc1	Mdm2-MdmX inh 54 | Mdm2-MdmX conf inactive
C=CCn1c(SCc2c(C)noc2C)nc2sc3c(c2c1=O)CCCC3	Mdm2-MdmX inh 52 | Mdm2-MdmX conf 55 | FLuc counter 41
CCC(=O)Nc1cccc(C(=O)/C=C/c2cccs2)c1	none
CCN(CC)c1ccc(/C=N/NC(=O)c2nnn(-c3nonc3N)c2-c2ccc(C)cc2)cc1	none
Cc1cc(C)c2nc(-c3ccncc3)cc(C(=O)N3CCN(Cc4ccccc4Cl)CC3)c2c1	none (no result: Beta cell apopt)
Cc1ccccc1CSc1nnc(-c2ccncc2)n1C	none
CCc1nnc(NC(=O)CCC(=O)Nc2ccc(Cl)cc2)s1	none
